Some of the results follow. How many sequences the whole screen found active is unknown.
Target: furin, P09958
Test: furin cleavage Z-score vs untreated control; higher = more cleavage, active = 3.5 or more, inactive = 1 or less, 8 variable residues between constant flanks
Summary of the method: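 Peptides 8 residues long, fused to a cDNA oligonucleotide, were fixed to magnetic beads by the N-terminus and exposed to purified furin. The 0.01 ml reactions contained 50 mM HEPES pH 7.5 with CaCl2 and NaCl at 1:10 enzyme:substrate and ran 7.5, 15 or 30 min. For the cleavage Z-score, log counts of sequenced released DNA were compared with furin-free reactions, lowess-adjusted and scaled by median absolute deviation.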

furin, P09958, sequence (P09958 whole entry): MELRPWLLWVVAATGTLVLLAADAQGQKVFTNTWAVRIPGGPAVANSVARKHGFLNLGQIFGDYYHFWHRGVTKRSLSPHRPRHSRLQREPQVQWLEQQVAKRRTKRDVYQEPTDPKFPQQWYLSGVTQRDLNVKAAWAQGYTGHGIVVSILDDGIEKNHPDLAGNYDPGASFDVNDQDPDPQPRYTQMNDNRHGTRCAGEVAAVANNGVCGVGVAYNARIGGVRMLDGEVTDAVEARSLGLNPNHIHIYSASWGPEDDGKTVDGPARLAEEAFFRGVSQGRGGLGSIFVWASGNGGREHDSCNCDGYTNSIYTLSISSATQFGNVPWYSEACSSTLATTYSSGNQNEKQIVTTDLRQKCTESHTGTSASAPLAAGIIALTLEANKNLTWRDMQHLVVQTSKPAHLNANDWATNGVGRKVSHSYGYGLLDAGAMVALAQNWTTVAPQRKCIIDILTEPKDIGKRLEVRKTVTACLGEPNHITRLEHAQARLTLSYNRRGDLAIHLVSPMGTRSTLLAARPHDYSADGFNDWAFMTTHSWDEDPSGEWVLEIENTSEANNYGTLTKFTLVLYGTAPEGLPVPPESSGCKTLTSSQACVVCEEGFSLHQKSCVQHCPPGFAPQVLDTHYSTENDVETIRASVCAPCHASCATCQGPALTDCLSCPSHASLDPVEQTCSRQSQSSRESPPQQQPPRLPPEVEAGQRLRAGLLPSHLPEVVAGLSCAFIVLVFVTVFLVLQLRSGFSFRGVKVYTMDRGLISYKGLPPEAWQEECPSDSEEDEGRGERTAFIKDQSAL

Sequence | furin cleavage Z-score (7.5 min) | furin cleavage Z-score (15 min) | furin cleavage Z-score (30 min)
CAFAPPCKPLAGNASASA [HC1227] | -0.328 (inactive) | -1.28 (inactive) | -1.52 (inactive)
CAMIAGAHWGAGNASASA [HC334] | -0.899 (inactive) | -0.615 (inactive) | -0.232 (inactive)
CAALLRTRRSAGNASASA [FS-972] | 8.62 (active) | 7.98 (active) | 4.19 (active)
CAALVVGVVCAGNASASA [HC1106] | -0.352 (inactive) | -0.584 (inactive) | -0.588 (inactive)
CAVTRRKGRCAGNASASA [FS-1294] | 3.46 | 5.29 (active) | 5.86 (active)
CAALVMAQLLAGNASASA [HC326] | 0.829 (inactive) | 0.666 (inactive) | -0.00652 (inactive)
CAVTRHADVIAGNASASA [HC727] | -0.38 (inactive) | 1 | -0.771 (inactive)
CAALVRTRRCAGNASASA [FS-214] | 5.77 (active) | 6.03 (active) | 5.43 (active)
CARTGRACECAGNASASA [FS-2464] | -0.465 (inactive) | 0.257 (inactive) | 0.474 (inactive)
CAHFKRTRRSAGNASASA [FS-1532] | 10.4 (active) | 10.2 (active) | 8.6 (active)
CATALNCNDSAGNASASA [HC373] | -0.291 (inactive) | 1.13 | -0.956 (inactive)
CADPNIRTGVAGNASASA [HC798] | -0.151 (inactive) | 0.395 (inactive) | 0.163 (inactive)
CATTPCKGSWAGNASASA [HC71] | 1.27 | 0.748 (inactive) | 0.0767 (inactive)
CAMEECSQHNAGNASASA [HC1781] | 1.41 | 1.49 | 0.115 (inactive)
CATTPCSGGWAGNASASA [HC1916] | -1.1 (inactive) | -1.09 (inactive) | -1.17 (inactive)
CARLCRKRRCAGNASASA [FS-1478] | 5.9 (active) | 6.48 (active) | 7.28 (active)
CARLASCRPLAGNASASA [HC388] | -0.427 (inactive) | -1.06 (inactive) | -2.04 (inactive)
CAMPKKTRRSAGNASASA [FS-1140] | 9.94 (active) | 11.9 (active) | 9.14 (active)
CARAGRACEGAGNASASA [FS-2882] | 0.299 (inactive) | -0.431 (inactive) | 0.946 (inactive)
CARAGRSGKEAGNASASA [FS-1990] | 0.457 (inactive) | 0.0281 (inactive) | -1.58 (inactive)
CARAGRSKRTAGNASASA [FS-486] | 10.8 (active) | 9.36 (active) | 7.48 (active)
CARAGRSKGTAGNASASA [FU10] | 1.67 | 1.52 | 0.0134 (inactive)
CARIKRRKSLAGNASASA [FS-2953] | 2.28 | 3.44 | 5 (active)
CARIKRGNTTAGNASASA [FS-2952] | 4.9 (active) | 5.56 (active) | 4.43 (active)
CARKKKRQSLAGNASASA [FS-2153] | 0.376 (inactive) | 0.239 (inactive) | 0.449 (inactive)
CAGITGDNTTAGNASASA [HC1340] | 0.448 (inactive) | -1.88 (inactive) | -0.26 (inactive)
CARAGRSAPLAGNASASA [FS-2883] | 2.27 | 5.01 (active) | 3.82 (active)
CAWISSECTTAGNASASA [HC1142] | -0.663 (inactive) | -0.247 (inactive) | 0.84 (inactive)
CAPLKRSMSLAGNASASA [FS-2875] | 2.28 | 0.41 (inactive) | 0.484 (inactive)
